In PubChem BioAssay (Tox21):
Records with an inconclusive call do not appear. A call without a number means that no potency is given here. Unmarked numbers belong to inactive results. Active and inactive are the calls of the source. Calls come from the whole dose curve; as a rule, active = well fitted curve in the direction sought with a large enough effect in the repeat runs; inconclusive = weak or mixed curves; inactive = no such curve, though single readings can be large; an effect the other way counts as inactive or inconclusive.

Key:
[1] = A CellTox Green Cytotoxicity Assay to monitor cytotoxicity in HEK293 cells - 40 hour (AID 1224871); note: nearly all actives have a fitted effect of over 45% in size; note: potency is the fitted concentration of half-maximal effect
In short: (§1)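 HEK293 cells, 600/well, were preincubated 5 hours and then exposed to compounds at 37 C for up to 40 hours. A cell-impermeant cyanine dye staining dead-cell DNA was read by fluorescence at 0, 8, 16, 24, 32 and 40 h time points.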

[2] = qHTS RealTime-Glo MT Cell Viability Assay in HEK293 cells - 16 hour (AID 1224872); note: top concentration of the series differs between compounds; nearly all actives have a fitted effect of over 50% in size
In short: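 Tox21 10K qHTS, HEK293, 600 cells/well, RealTime-Glo reagent co-dispensed with cells; 5 h preincubation, compound by pintool, 37 C, luminescence at 0–40 h.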

[3] = qHTS RealTime-Glo MT Cell Viability Assay in HepG2 cells - 8 hour (AID 1224873); note: nearly all actives have a fitted effect of over 55% in size; note: potency is the fitted concentration of half-maximal effect
In short: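 HepG2 cells mixed with RealTime-Glo MT reagents (NanoLuc plus cell-permeant prosubstrate) were seeded at 600 cells/well, incubated 5 h at 37 C/5% CO2, then pinned with compounds in DMSO; nonlytic luminescence tracked viability during 40 h treatment.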

[4] = qHTS RealTime-Glo MT Cell Viability Assay in HEK293 cells - 40 hour (AID 1224874); settings: RealTime-Glo luminescence; max response: stronger effect = lower value; note: nearly all actives have a fitted effect of over 50% in size
In short: (§2)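 600 cells/well were plated with the nonlytic NanoLuc/prosubstrate reagent, pre-incubated 5 h, then given 23 nL of compound in DMSO. Incubation at 37 C for 40 h, with luminescence from viable-cell-reduced substrate read repeatedly from 0 h.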

[5] = A CellTox Green Cytotoxicity Assay to monitor cytotoxicity in HEK293 cells - 24 hour (AID 1224875); note: nearly all actives have a fitted effect of over 45% in size; note: potency is the fitted concentration of half-maximal effect; for activity change: series mostly up to about 77 µM
In short: as §1

[6] = A CellTox Green Cytotoxicity Assay to monitor cytotoxicity in HepG2 cells - 16 hour (AID 1224876); note: nearly all actives have a fitted effect of over 45% in size; note: potency is the fitted concentration of half-maximal effect
In short: (§3)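 HepG2 cells, 600/well, preincubated 5 h with CellTox Green dye, then exposed to Tox21 compounds in DMSO at 37 C for up to 40 h. Dead-cell DNA fluorescence read at the indicated time point.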

[7] = qHTS RealTime-Glo MT Cell Viability Assay in HepG2 cells - 32 hour (AID 1224877); note: nearly all actives have a fitted effect of over 55% in size; note: potency is the fitted concentration of half-maximal effect
In short: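 Cells + NanoLuc/prosubstrate dispensed (600 cells/well) → 5 h at 37 C/5% CO2 → compounds in DMSO transferred → 40 h incubation at 37 C, luminescence read at 0, 8, 16, 24, 32, 40 h.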

[8] = A CellTox Green Cytotoxicity Assay to monitor cytotoxicity in HepG2 cells - 24 hour (AID 1224878); note: nearly all actives have a fitted effect of over 45% in size; note: potency is the fitted concentration of half-maximal effect
In short: as §3

[9] = qHTS RealTime-Glo MT Cell Viability Assay in HEK293 cells - 0 hour (AID 1224880); note: nearly all actives have a fitted effect of over 45% in size; note: potency is the fitted concentration of half-maximal effect; for activity change, negative = cytotoxicity: top concentration of the series differs between compounds
In short: as §2

[10] = A CellTox Green Cytotoxicity Assay to monitor cytotoxicity in HepG2 cells - 40 hour (AID 1224879); note: nearly all actives have a fitted effect of over 40% in size; note: potency is the fitted concentration of half-maximal effect
In short: as §3

SMILES	Potency [1]	Potency [2]	Potency [3]	max response [4]	Potency [5]	Potency [6]	Potency [7]	Potency [8]	Potency [9]	Potency [10]	cytotoxicity increase [1]	activity change, negative = cytotoxicity [2]	viability change, negative = cytotoxic [3]	activity change [5]	cytotoxicity increase [6]	activity change, negative = cytotoxic [7]	cytotoxicity [8]	cytotoxicity increase [10]	activity change, negative = cytotoxicity [9]
O=C(O)c1cccnc1C(=O)O	inactive	inactive	inactive	-1.78%	inactive	inactive	inactive	inactive	inactive										
Cc1cc(C(=C2C=CC(=Nc3ccc(S(=O)(=O)O)cc3S(=O)(=O)O)C=C2)c2ccc(Nc3ccc(S(=O)(=O)O)cc3)cc2)ccc1N	inactive	inactive	inactive	-3.61%	inactive	inactive	inactive	inactive	inactive	inactive									
COCC(O)CO (centres undefined)	inactive	inactive	inactive	-5.25%	inactive	inactive	inactive	inactive	inactive	inactive									
CC#N	inactive	inactive	inactive	1.57%	inactive	inactive	inactive	inactive	inactive	inactive									
CCCCCCCC/C=C\CCCCCCCC(=O)OC	inactive	inactive	inactive	5.42%	inactive	inactive	inactive	inactive	inactive										
Nc1ccc(Cl)cc1[N+](=O)[O-]	inactive	inactive	inactive	2.66%	inactive	inactive	inactive	inactive	inactive	inactive									
COC(=O)c1cc(S(N)(=O)=O)ccc1OC	inactive	inactive	inactive	7.1%	inactive	inactive	inactive	inactive	inactive	inactive									
O=Cc1c(Cl)cccc1Cl	inactive	inactive	inactive	-15.3%	inactive	inactive	inactive	inactive	inactive										
CC(C)CCCCCCOC(=O)CCCCC(=O)OCCCCCCC(C)C	inactive	inactive	inactive	0.314%	inactive	inactive	inactive	inactive	inactive	inactive									
CCCCCCOC(=O)CCCCCCCC(=O)OCCCCCC	inactive	inactive	inactive	1.87%	inactive	inactive	inactive	inactive	inactive	inactive									
CO[C@H]1O[C@H](CO)[C@@H](O)[C@H](O)[C@H]1O	inactive	inactive	inactive	5.92%	inactive	inactive	inactive	inactive	inactive	inactive									
CN1CCN(c2c(F)cc3c(=O)c(C(=O)O)cn4c3c2OCN4C)CC1				2.93%							-7.47% [at 15.8 µM]	1.07% [at 15.8 µM]	8.52% [at 15.8 µM]	-4.87% [at 15.8 µM, stronger effect = higher value]	-5.53% [at 15.8 µM]	-0.186% [at 15.8 µM]	-1.37% [at 15.8 µM]	-7.78% [at 15.8 µM]	-2.72% [at 15.8 µM]
CC[C@H](NC(=O)c1cc(F)ccc1NS(=O)(=O)c1cccc2cccnc12)c1ccccc1	inactive	inactive	41.3 µM (active)	-13%	inactive	inactive	52 µM (active)	inactive	23.2 µM (active)										
CC(C)C(=O)O	inactive	inactive	inactive	9.49%	inactive	inactive	inactive	inactive	inactive	inactive									
CCCc1c(OCCCOc2ccc(OCC(=O)O)cc2)ccc(C(C)=O)c1O	inactive	inactive	inactive	-7.6%	inactive	inactive	inactive	inactive	inactive										
Cc1ccc(S)cc1	inactive	inactive	inactive	4.48%	inactive	inactive	inactive	17.4 µM (active)	inactive	17.4 µM (active)									
CC(C)(CCl)c1ccccc1	inactive	inactive	inactive	4.77%	inactive	inactive	inactive	inactive	inactive	inactive									
CC1C2CC(CC2C2CCCC(O)C2)C1(C)C (centres undefined)	49 µM (active)	inactive	inactive	-15.9%	49 µM (active)	38.9 µM (active)	inactive	43.6 µM (active)	inactive	43.6 µM (active)									
OCC1CC=CCC1 (centres undefined)	inactive	inactive	inactive	-1.94%	inactive	inactive	inactive	inactive	inactive	inactive									
Cc1nc2ccccc2s1	inactive	inactive	inactive	2.93%	inactive	inactive	inactive	inactive	inactive	inactive									
COc1ccc(CCC(=O)c2c(O)cc(O[C@@H]3O[C@H](CO)[C@@H](O)[C@H](O)[C@H]3O[C@@H]3O[C@@H](C)[C@H](O)[C@@H](O)[C@H]3O)cc2O)cc1O	inactive	inactive	inactive	12.3%	inactive	inactive	inactive		inactive	inactive									
